The list is not random: actives were taken first. Their share in the collection is about 2.5%.
p53ts 32C kill: qHTS Screen for Compounds that Selectively Target Cancer Cells with p53 Mutations: Cytotoxicity of p53ts Cells at the Permissive Temperature; Potency, µM (top dose mostly 46.1 µM), without a hit: at the top dose activity change, negative = cytotoxicity, actives largely listed as cytotoxic; H1299-p53A138V at 32C, ATP luminescence viability, 24 h; 0.93% of 130,000 active;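 also: 0% = DMSO and -100% = full killing by reference compound; nearly all actives have a fitted effect of over 55% in size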
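H1299-p53 A138V cells (temperature-sensitive p53) exposed 24 h to up to 46 uM compound at 32C, where p53 is wild-type in conformation. Viability read as ATP luminescence and normalised to DMSO and 100 uM tamoxifen. AC50 fitted with the Hill equation.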
Luciferase inh: qHTS Assay for Inhibitors of Firefly Luciferase; AID 411, 2009; 2.2% of 72,000 active; Potency, µM (highest dose often 57.1 µM), inactives show at the top dose activity change, negative = inhibition, hits mostly inhibitors; Luciferin 4-monooxygenase (Photinus pyralis), P08659; purified firefly luciferase, luminescence, 8 min; also: nearly all actives have a fitted effect of over 40% in size
Target sequence (P08659 whole entry, looked up): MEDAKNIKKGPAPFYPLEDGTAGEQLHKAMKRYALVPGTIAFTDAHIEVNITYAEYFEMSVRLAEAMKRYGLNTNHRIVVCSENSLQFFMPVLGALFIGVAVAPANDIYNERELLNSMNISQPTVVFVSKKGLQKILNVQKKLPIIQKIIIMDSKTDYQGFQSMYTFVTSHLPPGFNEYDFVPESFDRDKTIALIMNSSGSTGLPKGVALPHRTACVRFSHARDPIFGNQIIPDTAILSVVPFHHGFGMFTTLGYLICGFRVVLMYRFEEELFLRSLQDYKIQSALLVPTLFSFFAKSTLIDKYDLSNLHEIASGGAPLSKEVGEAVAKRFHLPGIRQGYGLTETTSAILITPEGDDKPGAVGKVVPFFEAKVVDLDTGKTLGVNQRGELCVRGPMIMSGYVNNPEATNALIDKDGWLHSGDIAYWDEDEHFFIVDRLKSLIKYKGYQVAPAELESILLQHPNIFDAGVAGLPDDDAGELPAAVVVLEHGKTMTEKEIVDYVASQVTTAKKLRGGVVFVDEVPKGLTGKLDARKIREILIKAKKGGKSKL
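Here, luciferase activity is measured as luminescence following an 8 min room-temperature reaction at 10 uM ATP, pH 7.2. Every library sample is titrated.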
p53ts 39C kill: qHTS Screen for Compounds that Selectively Target Cancer Cells with p53 Mutations: Cytotoxicity of p53ts Cells at the Nonpermissive Temperature; H1299-p53A138V viability at 39C, ATP luminescence, 24 h; 1.5% of 130,000 active; Potency, µM (doses to about 46.1 µM), without a hit: at the highest dose activity change, negative = cell killing, hits mostly cytotoxic; AID 902, 2007; also: nearly all actives have a fitted effect of over 55% in size
* hit, by the source's call; ? = inconclusive; · = no result given; ! = not confirmed by another sample; [ ] = dose if it differs, or a comment. Calls follow the shape of the dose curve; as a rule, active = well fitted curve in the direction sought with a large enough effect; inconclusive = small, poorly fitted or top-dose-only effect, or another doubt; inactive = no such curve, though single readings can be large; an effect the other way counts as inactive or inconclusive. Unless noted, % is scaled to controls: 0 for no effect and ±100 for the full control effect; potency is read from the fitted curve at half-maximal effect.

SMILES | p53ts 32C kill | Luciferase inh | p53ts 39C kill
Cc1ccc(CNc2nc3nc(C)c(Cl)c(C)n3n2)cc1 | 1% | · | 17%
Cn1c(/N=C/c2c[nH]c3ccccc23)nc2ccccc21 | 5% | 0.63µM* | 12%
CCOc1ccc2nc(N3CCC(C(=O)Nc4nnc(CC)s4)CC3)sc2c1 | -7% | -6% | 4%
O=C(CC(c1ccccc1)c1cc(Br)ccc1O)NCC1(c2ccccc2)CCCC1 (stereo not drawn) | ? | · | 10µM*
CC(=O)c1nn(-c2ccc(Br)cc2)cc1C(=O)c1ccco1 | 6% | · | -2%
NCC[C@H]1CCC[C@H](CCN)N1 | 20% | 3% | -13%
Cc1ccccc1CN1CCC(CNc2ncnc3onc(-c4ccc(Cl)cc4)c23)CC1 | -2% | · | -18%
COc1cc(/C=C/C(=O)N2C(=O)c3cccc(N)c3C2=O)cc(OC)c1OC | · | · | -18%
Clc1ccccc1-c1nccc(NCCN2CCOCC2)n1 | -1% | 1%[2.29 µM] | -13%
COc1ccc(CNc2ncncc2-c2ccc(N(C)C)cc2)c(OC)c1 | -2% | 2%[2.29 µM] | -19%
CCOCC(=O)Nc1nc2ccc(C)cc2s1 | ? | 25µM* | ?
O=C(Nc1ccc2oc(-c3ccccc3)nc2c1)c1cccs1 | 5% | · | 6%
COc1ccc(CCNC[C@H](O)c2ccc(O)cc2)cc1OC | 4% | 0% | 3%
CN1CCN(Cc2c(O)ccc3occ(C(=O)c4ccccc4)c23)CC1 | 1% | 1% | 1%
Cc1cccc(NS(=O)(=O)Cc2ccccc2)n1 | 8% | · | -2%
O=C1C=C[C@@H](O)[C@H]2[C@@H]3C(=O)N(c4cccc(Oc5ccccc5)c4)C(=O)[C@@H]3CC[C@H]12 | 8%[9.22 µM] | 1%[11.4 µM] | -1%[9.22 µM]
CCc1cccc(NC(=O)C2CCCN2S(=O)(=O)c2ccc3nc(-c4ccccc4)[nH]c3c2)c1 (stereo not drawn) | 17% | · | -13%
N=c1n(CCO)c2ccccc2n1CCOc1ccc(Cl)cc1Cl | ? | 0% | 13µM*
COc1ccc(CCCc2nnc(SCC(=O)Nc3ncc(C)s3)o2)cc1 | -28% | 16µM* | ?
CN1CCN(CCNC(=O)c2cnn(-c3cccc(Cl)c3)c2C2CCN(C(=O)OC(C)(C)C)CC2)CC1 | 6% | · | -4%
CCCCCn1c(=N)n(CC(O)COc2ccccc2OC)c2ccccc21 (stereo not drawn) | ? | 2% | 20µM*
CC(C)=CCC/C(C)=C/C=C/C1=CC2(C)CC1(C)C(/C=C(\C)CCC=C(C)C)CC2=O (stereo not drawn) | 4%[9.22 µM] | · | 6%[9.22 µM]
CC(C)Nc1ncnc2c1cnn2-c1ccccc1 | 13µM* | 7.9µM* | ?
Cc1occc1C(=O)Nc1ccccc1NC(=O)c1ccoc1C | 10% | 1% | 8%
O=C(Nc1cccc(C(=O)N2CCCCC2)c1)c1nsc2ccccc12 | 16µM* | · | 10µM*
SMILES | p53ts 32C kill | Luciferase inh | p53ts 39C kill
CCn1c(=N)n(CCOc2ccc(Br)cc2)c2ccccc21 | ? | · | 13µM*
Fc1ccc(Nc2nc(-c3ccncc3)nc3ccccc23)cc1F | · | · | 4%
CSc1ncnc2c1ncn2C1OC(CO)C(O)C1O (stereo not drawn) | ? | · | 10µM*
COc1ccccc1OC[C@H](O)COC(N)=O | -1%[20.6 µM] | 10%[25.5 µM] | -9%[20.6 µM]
COc1ccc(CNCCC(c2ccc(C)cc2)c2ccco2)cc1 (stereo not drawn) | -6% | · | ?
CC(C)[C@H]1C(=O)C(C(N)=O)=C(O)[C@]2(O)C(=O)C3=C(O)c4c(O)ccc(N(C)C)c4C[C@H]3C[C@@H]12 | -11% | -7% | 8%
CC1CCCCN1C(=O)CSc1c2c(nc3cc(Cl)ccc13)CCCC2 (stereo not drawn) | -13% | · | 13µM*
S=C(S)NCCN1CCNCC1 | 8%[9.22 µM] | -1%[11.4 µM] | 5%[9.22 µM]
COc1ccc(CNCCC(c2ccccc2)c2ccc3c(c2)OCO3)cc1 (stereo not drawn) | ? | · | 16µM*
Cc1ccc(C)c(Nc2nn3c(=O)c4ccc(C(=O)NCc5ccccc5)cc4nc3s2)c1 | ? | · | 13µM*
O=c1n(Cc2cc3c(cc2Cl)OCO3)c(=O)n2n1CC[C@H]1/C(=N\OCc3ccccc3)[C@H]3O[C@@H]3[C@@H](O)[C@@H]12 | -4%[9.22 µM] | 1%[11.4 µM] | -1%[9.22 µM]
COc1cccc(Cn2c(=O)c(-c3cccs3)nc3cnc(N4CCNCC4)nc32)c1 | 7% | -3%[11.4 µM] | -25%
COc1cccc(-c2cc(C(F)(F)F)n3nc(N)nc3n2)c1 | -5% | 2% | -9%
COc1ccc2[nH]cc(CCNc3ncncc3-c3cccc(C#N)c3)c2c1 | -1% | 1%[2.29 µM] | -4%
COc1cc(NC(=O)c2cc(-c3cccc(O)c3)on2)cc(OC)c1OC | 1% | -2% | -13%
CCOC(=O)CCN1C(=O)[C@H]2[C@H]3[C@H](O)[C@H](O)C/C(=N/NC(=O)OCc4ccc(OC)cc4)[C@@H]3CC[C@@H]2C1=O | -2%[9.22 µM] | 0%[11.4 µM] | 8%[9.22 µM]
COc1ccc(-c2[nH]c(-c3ccc(O)cc3)nc2-c2ccccc2)cc1 | -20% | · | ?
CCN(CC)CCn1c2c(c(SCC(=O)Nc3cccc(C(F)(F)F)c3)nc1=O)CCC2 | -9% | · | -20%
CCCN(CCC)c1ncnc2c1cnn2-c1ccc(OC)cc1 | ? | 16µM* | ?
C=CCOC(=O)C(C(=O)CC)C(NC(=O)OC)c1ccc(F)cc1 (stereo not drawn) | 0%[9.22 µM] | · | 5%[9.22 µM]
Nc1c(-c2nc(-c3ccc4c(c3)OCO4)cs2)c2ccccn2c1C(=O)c1ccccc1 | -11% | · | -8%
COc1cc2c3cc1Oc1c(OC)c(OC)cc4c1[C@@H](Cc1ccc(O)c(c1)Oc1ccc(cc1)C[C@@H]3N(C)CC2)N(C)CC4 | -5% | 2%[11.4 µM] | -30%
CSC(=NC1CCCCC1)NS(=O)(=O)c1ccccc1 | 7% | 1% | -3%
c1ccc(-n2ncc3c(NCC4CCCO4)ncnc32)cc1 (stereo not drawn) | · | -27%[25.5 µM] | ·
O=C1C(C=NCc2cccnc2)=C(O)c2ccccc21 | ? | 10µM* | -21%
SMILES | p53ts 32C kill | Luciferase inh | p53ts 39C kill
COc1ccc2nc(NC(=O)c3cc(C)oc3C)sc2c1 | -31% | · | ?
N#Cc1cc2c(nc1SCc1nc3ccccc3[nH]1)CCC2 | 4µM* | 4µM* | 5µM*
COc1ccc(/C=C/C(=O)c2cccs2)cc1OC | 13µM* | · | 16µM*
CCOc1ccc(CNC(=O)c2ccc(NC(=O)c3nsc4ccccc34)cc2)cc1 | -26% | · | -28%
O=C1CCCC=C1[C@H](CCc1ccccc1)OC(=O)c1ccc(Br)cc1 | -9%[9.22 µM] | -3%[11.4 µM] | 3%[9.22 µM]
COc1cc(/C=C/C(=O)N2CCCCC2=O)cc(OC)c1OC | 13µM* | · | 13µM*
Cc1ccc(Cc2cn3cc(-c4ccc(F)cc4)nc3s2)cc1 | ? | · | 7.9µM*
COc1ccc2oc(=O)c(-c3nc4ccccc4o3)cc2c1 | -27% | · | -11%
COc1ccc(CNC(=O)CCCn2nc(C)c3sc4ccccc4c3c2=O)cc1OC | -22% | · | -13%
O=c1oc2c3c4c(cc2cc1-c1nc2ccccc2[nH]1)CCCN4CCC3 | ? | 2µM* | ?
COCCCN1C(=O)c2[nH]nc(-c3ccccc3O)c2C1c1ccc(OCc2ccccc2)cc1 (stereo not drawn) | 25% | · | 13µM*
CCCN1Cc2cccc(C(=O)Nc3ccc(OC)c(OC)c3)c2C1=O | 12% | 4% | -1%

Assay outcomes from PubChem BioAssay.
